Screening results deposited in PubChem by National Center for Advancing Translational Sciences (NCATS).
12-LOX inh – Primary qHTS assay for inhibitors of human arachidonate 12S-lipoxygenase (ALOX12): Round 2. Polyunsaturated fatty acid lipoxygenase ALOX12 (Homo sapiens), P18054. purified 12hLO, xylenol orange hydroperoxide absorbance. Potency, µM (top dose mostly 108 µM), for inactives: top-dose activity change, negative = inhibition, actives largely listed as inhibitors. actives 1.1% (n = 580,000). AID 1671190, 2021; also: % is scaled to controls: 0 for no effect and ±100 for the full control effect
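Hydroperoxide product was detected by ferrous iron/xylenol orange as the 573 to 405 nm absorbance ratio. Arachidonic acid at 40 uM (final) was turned over for 30 min at room temperature by 150 nM human 12hLO, pH 7.0 Hepes buffer, after 15 min compound preincubation.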
ClpP mod – qHTS Assay for Activators of ClpP; ATP-dependent Clp protease proteolytic subunit (Bacillus subtilis (strain 168)), P80244; purified B. subtilis ClpP, FRET peptide cleavage, 20 min; Potency, µM (titrated, usually from 57.5 µM), for inactives: at the top dose activity change, negative = active; actives 1.9% (n = 340,000); active = well fitted falling curve with a large enough effect; inconclusive = small, poorly fitted or top-dose-only effect; inactive = no such curve, though single readings can be large or run the other way; also: the source files actives as falling curves though it sought activators and does not explain the sign; nearly all actives have a fitted effect of over 65% in size
Target sequence (P80244 whole entry, looked up): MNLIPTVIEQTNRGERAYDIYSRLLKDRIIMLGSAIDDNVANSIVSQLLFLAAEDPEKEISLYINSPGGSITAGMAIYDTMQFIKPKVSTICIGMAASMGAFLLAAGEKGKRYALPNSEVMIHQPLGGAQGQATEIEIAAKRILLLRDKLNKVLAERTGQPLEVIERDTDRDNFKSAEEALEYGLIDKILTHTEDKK
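Buffer: 100 mM Tris/HCl pH8, 100 mM KCl, 0.05% low protease BSA, 2.5% glycerol, 0.01% Tween-20. ClpP 10 microg/mL final; 20 min RT; delta FRET normalized to ADEP and DMSO controls.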
Rango dissoc inh – qHTS Assay for Inhibitors of RanGTP induced Rango (Ran-regulated importin-beta cargo) - Importin beta complex dissociation | actives 0.071% (n = 340,000) | Potency, µM (series often up to 46.1 µM), inactives show at the top dose activity change, negative = inhibition | Biochemical FRET Rango-importin beta, RanGTP-induced dissociation; calls by dose curve; also: % of control where 0% means no effect; nearly all actives have a fitted effect of over 45% in size
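Quantitative HTS using a FRET biosensor: 0.1 uM Rango, 0.25 uM importin beta, 0.6 uM Ran, 2 mM GTP, 0.2 uM RCC1 final, PBS with DTT, Tween-20 and BSA. Post-read taken 45 min after Ran addition.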
Rango-impB inh – qHTS Assay for Inhibitors of Rango (Ran-regulated importin-beta cargo) - Importin beta complex formation. Importin subunit beta-1 (Homo sapiens), Q14974. Rango CFP/YFP FRET sensor + importin beta, 45 min. Potency, µM (top dose mostly 92.2 µM), inactives show at the highest dose inhibition of complex formation. actives 0.031% (n = 340,000). AID 540263, 2011; calls by dose curve;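 also: 0% = DMSO wells and 100% = buffer wells lacking importin beta; nearly all actives have a fitted effect of over 15% in size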
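FRET biosensor (snurportin 1 IBB flanked by EYFP and cerulean), 50 nM, with compound 5 min, then 0.125 microM importin beta in PBS, 1 mM DTT, 0.02% Tween-20, 0.1% BSA. CFP/YFP ratio read after 45 min at room temperature; pre-read flags interference.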
TDP1 block – qHTS Assay for Inhibitors of Tyrosyl-DNA Phosphodiesterase (TDP1) | AID 485290, 2010 | actives 0.28% (n = 350,000) | recombinant TDP1, AlphaScreen DNA substrate cleavage | Tyrosyl-DNA phosphodiesterase 1 (Homo sapiens), Q9NUW8 | Potency, µM (doses to about 130 µM), for the others: at the top dose activity change, negative = inhibition, actives largely listed as inhibitors; also: % is scaled to controls: 0 for no effect and ±100 for the full control effect; nearly all actives have a fitted effect of over 40% in size
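Here, a 5' biotin and 3' phosphotyrosine-FITC DNA oligonucleotide reports Tdp1 activity: intact substrate bridges AlphaScreen beads, while cleavage leaves a 3' phosphate and drops signal. All incubations at room temperature.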
TSG101-PTAP inh – qHTS Assay for Iinhibitors of HIV-1 Budding by Blocking the Interaction of PTAP/TSG101. Potency, µM (top dose mostly 115 µM), without a hit: at the highest dose activity change, negative = inhibition, actives largely listed as inhibitors. 340,000 tested, under 10 active. Tumor susceptibility gene 101 protein (Homo sapiens), Q99816. AID 493005, 2010. Fluorescence polarization, FITC-PTAP peptide / Tsg101 binding; active = well fitted inhibition curve with a large enough effect in the main read-out, with a control signal flat, not every such curve was filed as active; inconclusive = small, poorly fitted or top-dose-only effect, or effect the other way, or a change in a side signal; inactive = no such curve, though single readings can be large or run the other way; also: % of control where 0% means no effect
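Steps: Tsg101 binding domain dispensed (10 uM final), compounds pinned in DMSO, FITC-labeled PTAP-motif peptide added (50 nM final); after 20 min binding at room temperature, polarization measured.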
* = called active by the depositor; i = inactive; u = inconclusive; x = not tested or not shown; [ ] = another dose, or the depositor's remark. Shown are actives, neighbours in structure and some others; about 2.4% of the full set was active somewhere. Unless noted, calls follow the shape of the dose curve; as a rule, active = well fitted curve in the direction sought with a large enough effect; inconclusive = small, poorly fitted or top-dose-only effect, or another doubt; inactive = no such curve, though single readings can be large; an effect the other way counts as inactive or inconclusive. Potency is read from the fitted curve at half-maximal effect.

SMILES	12-LOX inh	ClpP mod	Rango dissoc inh	Rango-impB inh	TDP1 block	TSG101-PTAP inh
Cc1cc(N2C(=O)C3C4C=CC(C4)C3C2=O)ccc1NC(=O)c1cccs1 (configuration not stated)	u	-3.6%	-12.6%	2.9%	12.6µM*	0.4%
COCCN(C(=O)COC(=O)/C=C/c1ccco1)c1c(N)n(Cc2ccccc2)c(=O)[nH]c1=O	-9.9%	1.5%	8.6%	-3.0%	25.1µM*	-2.2%
Cc1[nH]n(C(N)=S)c(=O)c1C(c1ccccc1)C(C#N)C#N (configuration not stated)	u	-0.3%	-8.4%	-0.7%	10.3%	-6.5%
CCCSc1ccc(C(=O)CCN(C)C)cc1	31.6µM*	x	x	x	x	x
Cc1sc2ncnc(SCC(=O)NC(=O)NCc3ccco3)c2c1C	-12.5%	-18.0%	2.8%	3.8%	44.7µM*	-6.9%
COc1ccc(C2SCC(=O)N2c2nc3ccccc3s2)cc1 (configuration not stated)	2.2%	-1.5%	0.5%	u	4.8%	-0.7%
COCCN1CCC(N2CCN(S(=O)(=O)c3ccc(F)c(Cl)c3)CC2)C1=O (configuration not stated)	52.7%	x	x	x	x	x
CC(=O)C1=C(C)N(CC(C)C)C(=S)NC1c1ccc(Br)cc1 (configuration not stated)	39.8µM*	x	x	x	x	x
COC(=O)CN1C(=O)S/C(=C/c2ccc(N3CCCCC3)o2)C1=O	44.7µM*	5.0%	u	u	6.2%	u
CC(=O)Nc1ccc(S(=O)(=O)N2CCN(C(C)CCc3ccccc3)CC2)cc1 (configuration not stated)	5.62µM*	-1.9%	-21.7%	-5.2%	-5.6%	-19.3%
O=C(NC1CCCc2c1[nH]c1ccccc21)c1cccs1 (configuration not stated)	44.7µM*	x	x	x	x	x
COc1ccc(S(=O)(=O)N2CCN(C(=O)COc3ccc4c(C)cc(=O)oc4c3)CC2)cc1	0.0%	22.4µM*	-11.9%	-11.4%	4.8%	-4.8%
Cc1ccc(Nc2nc(N)nc(CSc3nncn3C)n2)cc1	388.6%	1.5%	-6.1%	3.0%	5.9%[56.1 µM]	0.5%
Clc1nc(Nc2ccccc2)nc(Nc2ccccc2)n1	19.7%	31.6µM*	-7.3%	-5.4%	0.0%	0.7%
COc1ccc(-c2ccnc3nc(N4CCOCC4)nn23)cc1	0.0%	15.8µM*	-6.1%	-4.4%	4.3%	-4.1%
Cc1ccc(S(=O)(=O)c2cn(Cc3ccc(F)cc3)c3cc(N4CCCC4)c(F)cc3c2=O)cc1	-3.9%	-5.2%	x	x	1.2%	x
O=C(CCS(=O)(=O)c1cc2c3c(c1)CCN3C(=O)CC2)Nc1cccc(Br)c1	44.7µM*	0.5%	x	x	7.9%	x
CCCC(=O)Nc1sc2c(c1C#N)CCCC2	-3.3%	-0.2%	-8.3%	-1.3%	7.7%	-2.4%
O=c1c2ccccc2nc(/C=C/c2ccc(Br)cc2)n1CCO	i	x	u	u	x	0.9%
CC1(C)C(=O)C2(CCCCC2)C(=O)OC1c1cccn1-c1ccc([N+](=O)[O-])cc1 (configuration not stated)	7.8%	31.6µM*	11.5%	-3.1%	2.3%	-0.3%
Cc1[nH]n(-c2ccccc2)c(=O)c1C(c1cccc([N+](=O)[O-])c1)c1c(C)[nH]n(-c2ccccc2)c1=O	-30.0%	-2.2%	3.1%	3.1%	10.6%	-7.6%
N#Cc1ccccc1S(=O)(=O)N1CCN(C(=O)c2cc3c(s2)CCC3)CC1	-4.9%	-5.1%	-7.4%	4.2%	5.01µM*	-3.2%
